GLS inh: inhibitors of human glutaminase (GLS); O94925; GLS enzymatic activity, qHTS titration; Potency, µM (doses to about 45.5 µM), usual class: inhibitors; actives 0.21% (n = 410,000); AID 624170
Target sequence (O94925 whole entry, looked up): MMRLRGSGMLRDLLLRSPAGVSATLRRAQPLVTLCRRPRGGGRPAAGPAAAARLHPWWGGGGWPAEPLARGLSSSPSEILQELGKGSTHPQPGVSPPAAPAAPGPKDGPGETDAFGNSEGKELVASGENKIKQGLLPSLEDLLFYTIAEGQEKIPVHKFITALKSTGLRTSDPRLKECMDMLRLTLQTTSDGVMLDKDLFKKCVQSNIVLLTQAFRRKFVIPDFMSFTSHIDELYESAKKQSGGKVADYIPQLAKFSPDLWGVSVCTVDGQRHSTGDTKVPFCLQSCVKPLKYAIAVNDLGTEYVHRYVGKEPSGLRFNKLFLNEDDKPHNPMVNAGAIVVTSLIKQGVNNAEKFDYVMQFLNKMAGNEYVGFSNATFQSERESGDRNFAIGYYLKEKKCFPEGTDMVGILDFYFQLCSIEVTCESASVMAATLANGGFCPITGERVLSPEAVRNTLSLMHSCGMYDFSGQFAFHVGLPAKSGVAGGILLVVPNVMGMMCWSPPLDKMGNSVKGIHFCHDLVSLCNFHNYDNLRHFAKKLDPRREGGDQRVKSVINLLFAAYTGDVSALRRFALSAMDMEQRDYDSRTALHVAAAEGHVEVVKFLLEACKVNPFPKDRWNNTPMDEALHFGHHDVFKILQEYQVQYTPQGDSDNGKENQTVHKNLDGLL
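hKGA in 45 mM KH2PO4 (pH 8.2), 0.02% Tween-20 with compound, then 1mM L-Glutamine (stock as added) plus glutamate oxidase/HRP/Amplex red coupling mix. Fluorescence read initially and after 30 min at RT; signal change reflects glutamate formation.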
BAZ2B inh: inhibitors of human BAZ2B bromodomain | Q9UIF8 | AlphaScreen BAZ2B-H3K14Ac peptide displacement | Potency, µM (doses to about 114 µM), hits mostly inhibitors | actives 4.4% (n = 360,000); further: nearly all actives have a fitted effect of over 60% in size
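In this displacement format the biotinylated H3(5-23) peptide acetylated at Lys14 serves as ligand at 50 nM, with BAZ2B at 50 nM in PBS pH 7.4 containing 0.01% Tween-20. Donor and acceptor beads are 10 ug/mL final.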
G9a block: G9a (human) methyltransferase inhibition; Q96KQ7; G9a H3K9 monomethylation, AlphaScreen, 2 h; Potency, µM (titrated, usually from 102 µM), usual class: inhibitors; actives 8.8% (n = 350,000); further: nearly all actives have a fitted effect of over 75% in size
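G9a (20 nM) preincubated 15 min RT with compounds, then 500 nM biotinylated H3K9 peptide and 20 uM SAM added; 2 h RT reaction. Monomethyl-H3K9 product detected by AlphaScreen with anti-H3K9me1 antibody, streptavidin donor and anti-rabbit IgG acceptor beads.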
JMJD2A Tudor: inhibitors of human JMJD2A Tudor domain. AlphaScreen JMJD2A-Tudor / H3K4me3 peptide binding. Potency, µM (doses to about 114 µM), actives largely listed as inhibitors. actives 4.4% (n = 390,000); further: nearly all actives have a fitted effect of over 50% in size
HP1b chromo inh: inhibitors of HP1-beta chromodomain binding to methylated histone tails. AID 540317. P83916. Potency, µM (highest dose often 114 µM), actives largely listed as inhibitors. actives 0.56% (n = 390,000). AlphaScreen HP1-beta / biotin-H3K9me3 peptide binding; further: nearly all actives have a fitted effect of over 70% in size
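HP1-beta protein (50 nM final) preincubated 30 min at room temperature with biotinylated H3(1-18)K9me3 peptide (50 nM) in PBS pH 7.4, 0.01% Tween-20, then compound added for 30 min. AlphaScreen streptavidin donor/nickel chelate acceptor beads (10 ug/mL final), 30 min dark, luminescence read.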
A number is an active result; - = inactive; ? = inconclusive; . = no result shown; ! = not active in a repeat; [ ] = dose if it differs, or a comment. Sampled rows, rich in hits. Any-hit rate of the full collection: about 10%. The call rests on the fitted dose curve; in most records, active means well fitted curve in the direction sought with a large enough effect; inconclusive means small, poorly fitted or top-dose-only effect, or another doubt; inactive means no such curve, though single readings can be large; an effect the other way counts as inactive or inconclusive.

SMILES | GLS inh | BAZ2B inh | G9a block | JMJD2A Tudor | HP1b chromo inh
Cc1ccc(C)c(S(=O)(=O)N2CCN(C(=O)CNC(=O)c3ccc4ccccc4c3)CC2)c1 | - | - | -[0.501 µM] | - | -
Cc1ccc(C(Nc2ccccn2)c2ccc3cccnc3c2O)cc1 (stereo not given) | - | 28µM | 7.9µM | 20µM | -
COc1cccc(C2C(C#N)=C(N)Oc3c2oc(CO)cc3=O)c1OC (stereo not given) | - | - | ? | 18µM | -
Oc1ccc(CN2CCC(Cc3ccccc3)CC2)c2cccnc12 | - | 20µM | 35µM | 25µM | -
CC1CCC(C(C)C)C(OC(=O)Cn2c(-c3ccc(F)cc3)[n+](C)c3ccccc32)C1 (stereo not given) | - | - | 25µM | - | -
Nc1ncc(CCN2CCOCC2)c(-c2ccc(F)cc2)n1 | - | - | - | - | -
CN(C)C(=S)SCC(=O)NC(=O)NC(C)(C)C | - | - | - | - | -
COc1ccc(-c2n[nH]c(=S)n2Cc2ccco2)cc1 | - | - | ? | 14.1µM | -
Cc1cc(C(=O)O)ccc1-c1ccc(/C=C2\NC(=O)N(Cc3ccccc3Cl)C2=O)o1 | - | 44.7µM | 25.1µM | 44.7µM | ?
N/C(=N\NS(=O)(=O)c1ccccc1C(F)(F)F)c1ccccn1 | - | - | . | - | -
Cc1ccc(S(=O)(=O)NNC(=O)c2cccnc2)cc1 | - | . | - | - | -
Cc1ccc(/C(O)=C/c2nc3ccccc3oc2=O)cc1 | - | - | 28µM | - | -
O=C(c1ccc(S(=O)(=O)N2CCCCCC2)cc1)N1CCN(c2ccccc2)CC1 | - | - | - | 79.4µM | -
CCCCOC(=O)C(C)c1c(C)[nH]c(=S)[nH]c1=O (stereo not given) | - | - | 40µM | - | -
COCCNC(=O)CC(c1ccccc1)c1ccccc1 | - | - | - | - | -
Cc1ccc(C(=O)N=c2sccn2C)cc1C | - | - | - | - | -
N#CC1=C(N)Oc2cc(Nc3ccccc3)ccc2C1c1ccncc1 (stereo not given) | - | ? | . | 79.4µM | -
Cc1ccc(OCCn2cnc3c2c(=O)n(C)c(=O)n3C)cc1 | - | - | 44.7µM | - | -
COc1ccc(N2CCN(S(=O)(=O)c3cc(-c4cc(C)no4)ccc3C(C)C)CC2)cc1 | - | 10µM | 22µM | - | -
O=C(O)C1CCN(C(=O)c2ccccc2N2C(=O)[C@@H]3Cc4c([nH]c5ccccc45)C(c4cccc(Cl)c4)N3C2=O)CC1 (stereo not given in full) | - | - | -[12.7 µM] | - | -
COc1ccc(Cl)cc1-c1cc(C(=O)NCC2CCCCC2)[nH]n1 | - | . | . | . | .
CC(C)(C)c1cc(C(=O)N/N=C/c2ccc(-c3ccccc3[N+](=O)[O-])o2)n[nH]1 | - | ? | 40µM | ? | -
O=C(Nc1ccc(-c2ccccc2)cc1)c1ccccc1 | - | - | -[0.501 µM] | - | -
CCN(CC)C(=O)c1[nH]cnc1C(=O)Nc1ccc(OC)cc1 | - | - | - | - | -
O=C(CSc1nnc(-c2ccccc2)n1-c1ccccc1)NCc1ccco1 | - | - | ? | - | -
SMILES | GLS inh | BAZ2B inh | G9a block | JMJD2A Tudor | HP1b chromo inh
O=C(CC1C(=O)NCCN1Cc1cccc(Oc2ccccc2)c1)NCCCn1cccn1 (stereo not given) | - | - | 50µM | - | -
Cc1ccc(O)c(C(=O)/C=C/c2ccc3c(c2)OCCCO3)c1 | - | 28.2µM | 7.08µM | 15.8µM | ?
O=C1Nc2ccccc2C(=O)N2C[C@@H](O)C[C@H]12 | - | - | - | - | -
Cc1ccc(C(=O)N/C(=C/c2ccco2)C(=O)NCc2ccco2)cc1 | - | - | 45µM | - | -
O=C(N/C=N/O)C1=NOC(CNc2ncc(C(F)(F)F)cc2Cl)C1 (stereo not given) | - | - | 45µM | - | -
CCn1c(O)c(/C=C2\C=Nc3ccccc32)sc1=Nc1ccc(C)cc1 | - | - | - | - | -
Fc1ccc(N2CCN(c3nnnn3-c3ccccc3)CC2)cc1 | - | - | - | -[11.4 µM] | -
CCOC(=O)c1sc(N2C(=O)C(O)=C(C(=O)c3ccc(C)o3)C2c2ccc(OC)c(OC)c2)nc1C (stereo not given) | - | - | - | - | -
COc1ccccc1N=c1scc(-c2ccc3c(c2)NC(=O)CO3)n1CC1CCCO1 (stereo not given) | - | 45µM | ? | ? | ?
O=C(CN1C(=O)C2CCCCC2C1=O)NC1CCCc2ccccc21 (stereo not given) | - | - | ? | - | -
O=C(NCc1ccccn1)c1cc(-c2ccccc2)nc2ccccc12 | - | - | - | - | -
O=C(Cn1ccc(NC(=O)OCc2ccccc2)nc1=O)NCc1ccc2c(c1)OCO2 | - | - | -[0.501 µM] | - | -
N#Cc1nc(-c2ccc(F)cc2)oc1N1CCCCC1 | - | ? | 13µM | ? | ?
CC(C)Cn1c(-c2nn(C)cc2Cl)n[nH]c1=S | - | - | 10µM | 8.91µM | -
CN(C)S(=O)(=O)c1cccc(NC(=S)N2CCc3ccccc32)c1 | - | . | - | - | -
Cc1ccc(S(=O)(=O)CCc2nnc(NC(=O)CCl)s2)cc1C | - | - | 79µM | - | -
CCCCC(c1nnnn1C1CCCC1)N1CCN(C(=O)c2ccco2)CC1 (stereo not given) | - | 79µM | -[12.7 µM] | - | -
CCN(CC)C(=O)CSc1nc(O)cc(=O)n1C | - | - | -[12.7 µM] | - | -
O=C(NCCCn1ccnc1)/C(=C\c1ccco1)NC(=O)c1ccco1 | - | 89µM | ? | - | -
N#CCCNC(=O)CCN1CCOCC1 | - | - | 28.2µM | ? | -
COCCN(C(=O)Cc1ccc(S(=O)(=O)N2CCOCC2)s1)c1c(N)n(CC(C)C)c(=O)[nH]c1=O | - | . | . | - | -
CNCCOc1ccccc1-c1ccccc1 | - | ? | ? | 3.55µM | -
Cc1ccc(-n2ncc(C(=O)N3CCN(Cc4ccccc4)CC3)c2C2CCN(C(=O)OC(C)(C)C)CC2)c(C)c1 | - | - | - | - | -
O=C(NCCc1ccccc1)/C(=C\c1ccc([N+](=O)[O-])cc1)NC(=O)c1ccco1 | - | - | 40µM | - | -
Cc1cccc(N=C2NC(=O)/C(=C/c3cccn3C)S2)c1C | - | 32µM | ? | ? | -
SMILES | GLS inh | BAZ2B inh | G9a block | JMJD2A Tudor | HP1b chromo inh
O=C(CN1CCCN(Cc2cccc(Cl)c2)S1(=O)=O)Nc1ccc2c(c1)OCCO2 | - | - | - | - | -
COCCn1nnnc1C(c1ccc(Cl)cc1)N1CCN(C(=O)c2ccco2)CC1 (stereo not given) | - | - | 56.2µM | 44.7µM | -
Nn1c(COc2ccccc2F)nnc1SCC(=O)NC1CCCCC1 | - | - | - | - | -
CC(CCN1CCN(c2ccccn2)CC1)c1ccccc1 (stereo not given) | - | ? | 28µM | 25µM | ?
C=CCN1C=CC(=O)[C@@H](O)[C@H]1c1ccccc1Br | - | . | . | - | -
CCOC(=O)c1sc2nc(N3CCOCC3)c3c(c2c1N)CCCC3 | ? | - | - | - | -
COC(=O)[C@@]1(Cc2ccc(OC)cc2)[C@H]2c3cc(C(=O)N(C)C)n(CCSCCO)c3C[C@H]2CN1C(=O)c1ccccc1 | - | ? | 56µM | - | -
CCN(CC)S(=O)(=O)c1ccc(N2CCCCC2)c(NC(=O)c2ccncc2)c1 | - | - | - | - | -
COCCSc1ccccc1C(=O)Nc1ccccc1C(C)C | - | - | 5µM | - | -

Bioassay records as filed in PubChem.
